Drawing on PubChem BioAssay (NCI), this text covers growth for 37 compounds.

The panel holds about 83,000 compounds, 20% with a hit somewhere; the sample as a whole holds those more often.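 Testing used 96-well plates and a 48-hour single-concentration exposure. Example: -40 means 40% of the starting cells died.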 Calls of active or inactive are those of the source. Rule for the calls: active = growth percent below 10; inactive = the rest.

In the assay the test system is NCI-H23 lung. The assay is described as follows: NCI-60 one-dose screen, 48 h (100 = growth as untreated, 0 = no growth, -100 = all killed). As to conditions: 10 µM unless noted.
As for `COc1cc(C2CC(c3cc(OC)c(OC)c(OC)c3)=NN2C(C)=O)ccc1OCc1ccccc1` (configuration not stated), the growth is 47.2% (inactive). `Cc1cc(N=C2NC(=O)CS2)n[nH]1`: the growth was 110% (inactive). Take `C=C1CC[C@@H]2[C@]3(C)COC(c4cn[nH]c4-c4ccc(OC)cc4)O[C@@H]3CC[C@@]2(C)[C@@H]1C/C=C1/C(=O)OCC1O` (some centres not stated): the growth is -12.6% (active).

As for `COc1cc2c(c(OC)c1OC)C(=O)CC(c1cccc(NC(=O)c3cc(N)ccc3Cl)c1)O2` (configuration not stated), the growth is 71.9% (inactive). Consider `O=C(N=Nc1c(O)[nH]c2ccc(Cl)cc12)c1ccc2nc(-c3ccccc3)[nH]c2c1`, for which the growth was 29.9% (inactive). Take `CNC(=O)c1cc(Oc2ccc3nc(NC(=O)Nc4cccc(OC(F)(F)F)c4)sc3c2)ccn1`: the growth was 6.71% (active). For the compound `COc1cc2c(c(OC)c1OC)C(=O)CC(c1cccc(NC(=O)c3cc([N+](=O)[O-])ccc3Cl)c1)O2` (configuration not stated), the growth is 20.1% (inactive).

`COc1ccc(C2=NN(C(C)=O)C(c3ccc(OCc4ccc(Cl)cc4)c(OC)c3)C2)cc1OC` (configuration not stated): the growth is 58% (inactive). The result for `COc1ccc2cc([C@H](C)C(=O)N/N=C/c3ccc(Br)cc3)ccc2c1` reads 101% (inactive). As for `CCCCCCCCc1ccc(C(=O)Nc2ccc(C)cc2C(=O)O)cc1C`, the growth was 99.6% (inactive).

Consider `CSc1ccccc1NC(=O)c1ccc2nn(/C(C#N)=C/c3ccccn3)nc2c1`, for which the growth is -83.9% (active). On to `COCOc1ccc2c(=O)c(C)c(C(=O)N[C@@H](Cc3ccccc3)C(O)C(=O)NCCc3ccc(OC)cc3)oc2c1` (some centres not stated), for which the growth was 109% (inactive). Consider `CSc1ccc(C(=O)Nc2ccc3nnn(/C(C#N)=C/c4ccccn4)c3c2)cc1`, for which the growth was -77.8% (active).

As for `COc1ccc(NC(=O)Cn2c(/C=C/c3cccc([N+](=O)[O-])c3)nc3ccccc3c2=O)cc1`, the growth is 81.7% (inactive). On to `CC1(C)CC[C@]2(C(=O)Nc3ccc(Br)cc3)CC[C@]3(C)C(=CCC4[C@@]5(C)C[C@@H](O)[C@H](O)[C@@](C)(CO)C5CC[C@]43C)C2C1` (some centres not stated), for which the growth was 9.43% (active). The value for `N#Cc1c(-c2cccc(Cl)c2Cl)cc(-c2c[nH]c3ccccc23)[nH]c1=O` was 70.2% (inactive); that for `O=c1onc(-c2cc3ccccc3nc2Cl)n1-c1cccc2ccccc12` was 56.5% (inactive).

For the compound `CCN(CC)CCOc1ccc(Nc2ncc3cc(-c4ccc(O)c(C#N)c4)c(=O)n(C)c3n2)cc1`, the growth is 98% (inactive). For the compound `Cc1ccc(NC(=O)[C@]23CCC(C)(C)CC2C2=CCC4[C@@]5(C)C[C@@H](O)[C@H](O)[C@@](C)(CO)C5CC[C@@]4(C)[C@]2(C)CC3)cc1` (some centres not stated), the growth was 29.5% (inactive). For `N#Cc1c(NCc2ccccc2)n[nH]c1Nc1ccccc1`, the growth is 58.4% (inactive).

Consider `CCCSc1nc(NCCc2c[nH]c3ccccc23)c(C#N)c(-c2ccc(OC)cc2)n1`, for which the growth is 73.7% (inactive).

Consider `O=C(NNc1ccccc1)n1c(=O)c2ccccc2c(=O)n1-c1ccccc1`, for which the growth is 100% (inactive). In the case of `COc1cc(C2CC(c3cc(OC)c(OC)c(OC)c3)=NN2C(C)=O)ccc1OCc1ccc(F)cc1` (configuration not stated), the growth is 56.7% (inactive). `CN1CCN(Cc2ccc(C(=O)Nc3cccc(C#Cc4cccc5[nH]nc(N)c45)c3)cc2C(F)(F)F)CC1`: the growth was -87.3% (active). Take `COc1ccc(C(=O)/C=C/c2cccc3ccccc23)cc1S(N)(=O)=O`: the growth was -20.5% (active).

Regarding `O=C(/C=C/c1ccc(O)c(O)c1)NC1CCOC1O` (configuration not stated), the growth was 104% (inactive). For `C=C1CCC2C3(C)COC(c4ccccc4F)OC3CCC2(C)C1CC(O)C1=CCOC1=O` (configuration not stated), the growth was 80% (inactive). Consider `COc1cc(/C=C/C(=O)c2ccc(C)cc2)ccc1Oc1nc(Nc2ccc(F)cc2)nc(N(C)C)n1`, for which the growth is 39% (inactive). Consider `COc1cc2oc(-c3cccc(C(=O)Nc4ccc(Cl)cc4)c3)cc(=O)c2c(OCCNC(=O)[C@@H](N)CCC(=O)O)c1OC`, for which the growth was 88.2% (inactive). Regarding `C=C1CCC2C3(C)COC(c4ccc(F)cc4)OC3CCC2(C)C1CC(O)C1=CCOC1=O` (configuration not stated), the growth is 51.2% (inactive). Consider `Cc1ccc(C(SCCNCc2cc(N(C)C)ccn2)(c2ccccc2)c2ccccc2)cc1`, for which the growth is -35.8% (active). `COc1ccc(-c2c(Nn3cnnn3)no[n+]2[O-])cc1`: the growth was 58.9% (inactive).

For `CC1=C(C(=O)c2ccccc2)C(c2cccc3ccccc23)n2c(nc3ccccc32)N1` (configuration not stated), the growth is 56.5% (inactive). Turning to `CC1(C)CC[C@]2(C(=O)Nc3ccccc3)CC[C@]3(C)C(=CCC4[C@@]5(C)C[C@@H](O)[C@H](O)[C@@](C)(CO)C5CC[C@]43C)C2C1` (some centres not stated), the growth was 75.9% (inactive). Consider `O=C(N/N=C/c1ccc(-c2ccc(O)cc2)o1)c1[nH]c2ccc(Br)cc2c1-c1ccccc1`, for which the growth was 5.82% (active).

Consider `CC(=O)Nc1ccc(-c2cn(-c3cccc(C(=O)Nc4ccc(N5CCN(C)CC5)cc4)c3)nn2)cn1`, for which the growth was 67.4% (inactive).

As to `COc1cc2oc(-c3cccc(NC(=O)[C@H](Cc4ccccc4)NC(=O)OC(C)(C)C)c3)cc(=O)c2c(OC)c1OC`, the growth is 39.1% (inactive).
